The OligoGym collection

What follows are sequences tested against KRTAP5-8 (assay: pooled miR-30 sensor sort-seq; sequence = guide strand). Conditions: shRNA.
Note: reference of the scale not given here.

Sequence | sensor-assay potency score (higher = more potent)
CTGCAGGGCTTACAACAGCTGG | -2.04
AGCCTGAGGAGCAACAGCAGGG | -1.24
TGAGGAGCAACAGCAGGGCTTA | -1.48

What follows are sequences tested against KRTAP5-9 in the same assay as above. Conditions: shRNA.

Sequence | sensor-assay potency score (higher = more potent)
TGAGGATGAGCAGCAGGGCTTG | -1.74
TTGCCACAGCTAGAGCAGGAAC | -1.67
AGCTAGAGCAGGAACAGGCTGG | -1.04
CACACAGGGACACAGCATCTGG | -1.57
TAGAGCAGGAACAGGCTGGAAC | -1.08
TCACAGCCTCCACAGCTGGAGC | -1.62
TGGAACACAGCAGCACACGGGC | -1.32
TTGCAGCAGTAGACGGGTGCAC | -0.372
TAGGGCTTGCAGCAGCTGCACT | -1.29
AGTCACAGCCTCCACAGCTGGA | -1.85
TAGACGGGTGCACAGCAGCTGG | -1.34
TGAAGAGCAACAGCAGGGCTTG | -0.909

The sequences below were run against KRTAP6-3 in the same assay as above. Conditions: shRNA.

Sequence | sensor-assay potency score (higher = more potent)
TAGTAGCTGCCACACATGGTGT | -1.17
TTTCTGTAGTAGCTGCCACACA | -1.22
ATTGTAGTTTCTGTAGTAGCTG | -0.231
TAGCCACAGCCACAGAAGGAGC | -1.94
TTGTAGTTTCTGTAGTAGCTGC | -0.198
TAGTTTCTGTAGTAGCTGCCAC | -0.443
TTCTGTAGTAGCTGCCACACAT | -0.0154
ACAGCCATAGCCACAGTCCAGG | -1.73
TCTGTAGTAGCTGCCACACATG | -1.43
TCTGTAGCCACAGCCACAGAAG | -1.55
ATAGCCATGGCCACCATTGTAG | -1.31
TGTAGTTTCTGTAGTAGCTGCC | 0.749

These sequences were tested against KRTAP8-1 in the same assay as above. Conditions: shRNA.

Sequence | sensor-assay potency score (higher = more potent)
TAGCCGAAAGCCCCACAGCCGT | -1.72
TGCTGCCATAGCCACAGCCAAC | -2.12
TGTAGCCATAGCCGAAGCCATA | -1.87
TAGGTGCTGCCATAGCCACAGC | -1.53
TAGCATCCTGGGAAGACAGCCC | -0.588
ATCCTGGGAAGACAGCCCCGGG | -1.89
ACAGCCAACGCTATATCCCAGC | -1.47
TTGTAGCCATAGCCGAAGCCAT | -1.41
AGCCGTTGTAGCCATAGCCGAA | -1.46
TATATCCCAGCGGGTAGCCATA | -1.94
TGCCCCAGTAGCATCCTGGGAA | -0.828
TTGGAAAGCAGTGTCTCTGAGG | -0.482
